# Results taken from PubChem BioAssay (EPA / NIEHS).
# Active and inactive are the calls of the source. How the source made its calls: active means hit-call score of the fitted dose curve at least 0.9, where 1 is the maximum; inconclusive means response in the unintended direction; inactive means score below 0.9.
# Biological target: Estrogen receptor beta (Homo sapiens) (UniProt Q92731)
# Experiment: OT_ER_ERbERb_1440: Odyssey Thera (OT) 24-hour HEK293T Protein-Complementation Assay for Estrogen Receptor-beta/-beta Homodimer (AID 2283380);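 further: scored as signal increase over DMSO baseline for both agonists and antagonists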
# Experimental: OT_ER_ERbERb_1440 is a cell-based assay that uses HEK293T, a human kidney cell line, with measurements taken at 24 hours after chemical dosing in a 384-well plate.OT_ER_ERbERb_1440 is one of one assay component(s) measured or calculated from the OT_ER_ERbERb_1440 assay. It is designed to make measurements of protein fragment complementation, a form of binding reporter, as detected with fluorescence intensity signals by Protein-fragment Complementation technology.Data from the assay component OT_ER_ERbERb_1440 was analyzed into 1 assay endpoint. This assay endpoint, OT_ER_ERbERb_1440, was analyzed in the positive analysis fitting direction relative to DMSO as the negative control and baseline of activity. Using a type of binding reporter, measures of receptor for gain-of-signal activity can be used to understand the binding at the pathway-level as they relate to the gene ESR2. Furthermore, this assay endpoint can be referred to as a primary readout, because the performed assay has only produced 1 assay endpoint. To generalize the intended target to other relatable targets, this assay endpoint is annotated to the nuclear receptor intended target family, where the subfamily is steroidal.
# Protein-fragment complementation assay, or PCA, is a method for the identification and quantification of protein-protein interactions. In the PCA, the proteins of interest ("bait" and "prey") are each covalently linked to fragments of a third protein (e.g. DHFR, which acts as a "reporter"). Interaction between the bait and the prey proteins brings the fragments of the reporter protein in close proximity to allow them to form a functional reporter protein whose activity can be measured. The OT ER beta / ER beta assay is a homodimer PCA of the ligand binding domain (LBD; amino acids 310-547) of human ER beta stably expressed in HEK293T cells. […] Cells are fixed in 4 percent formaldehyde and stained with Draq5 (BioStatus) to identify cells prior to signal detection. Fluorescent signal in the basal state of the assay is very low and is primarily punctuate and cytoplasmic. Modulation of this assay is quantified as an increase in mean fluorescence intensity in the nucleus (for agonists) or in the nucleus and cytoplasm (antagonists) relative to vehicle controls, and can be quantified on a high content imaging device or a laser scanning cytometer. The latter instrument is favored for this assay because of the rapid mode of data acquisition, the ability to acquire data from the entire cell population in a well (as opposed to a fraction of the well on the high content devices) and the larger dynamic range typically achieved with this instrument. To assess sensitivity of the ER beta/ER beta LBD assay to ligand, cells were treated with the ER agonist 17- beta-estradiol (E2) in 10-point concentration- response format for 24 hours and monitored response on a laser scanning plate cytometer (Acumen eX3; TTP Lab Tech).
# Chain of Estrogen receptor beta (Homo sapiens) (Q92731 whole entry, looked up): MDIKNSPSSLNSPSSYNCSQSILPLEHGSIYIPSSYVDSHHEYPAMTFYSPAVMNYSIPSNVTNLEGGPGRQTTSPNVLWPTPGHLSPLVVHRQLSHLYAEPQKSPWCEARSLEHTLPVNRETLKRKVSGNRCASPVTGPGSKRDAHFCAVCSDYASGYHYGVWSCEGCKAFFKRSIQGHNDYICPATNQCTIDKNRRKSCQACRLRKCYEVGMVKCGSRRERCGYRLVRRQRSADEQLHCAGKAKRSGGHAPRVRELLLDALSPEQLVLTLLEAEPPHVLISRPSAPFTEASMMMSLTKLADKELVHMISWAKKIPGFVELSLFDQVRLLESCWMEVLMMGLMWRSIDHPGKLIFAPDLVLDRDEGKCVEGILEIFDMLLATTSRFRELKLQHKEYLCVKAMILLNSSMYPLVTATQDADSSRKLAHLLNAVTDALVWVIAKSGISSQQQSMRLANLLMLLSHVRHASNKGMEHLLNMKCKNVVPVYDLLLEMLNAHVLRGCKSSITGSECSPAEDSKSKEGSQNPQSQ
SMILES,outcome,AC50
CCC[CH2][Sn]([CH2]CCC)([CH2]CCC)[CH2]CCC,inactive,–
CN(N=O)C(N)=O,inactive,–
Cc1cc(C)cc(C)c1,inactive,–
CC(C)N(C(=O)CCl)c1ccccc1,inactive,–
CCN(CCO)CCO,inactive,–
COC(=O)Nc1cccc(OC(=O)Nc2cccc(C)c2)c1,inactive,–
O=C(CBr)c1ccc(O)cc1,inactive,–
CCCSP(=S)(OCC)Oc1ccc(SC)cc1 (stereo not given),inactive,–
O=C(NC(=O)c1c(F)cccc1F)Nc1ccc(Cl)cc1,inactive,–
CC1(C)[C@H](C(=O)O[C@H](C#N)c2cccc(Oc3ccccc3)c2)[C@@H]1/C=C(\Cl)C(F)(F)F,inactive,–
COc1nn(C(=O)NS(=O)(=O)c2ccccc2OC(F)(F)F)c(=O)n1C,inactive,–
O=[N+]([O-])c1ccccc1O,inactive,–
O=CCCl,inactive,–
CC(O)(CS(=O)(=O)c1ccc(F)cc1)C(=O)Nc1ccc(C#N)c(C(F)(F)F)c1 (stereo not given),–,1.75 µM (active)
Clc1cccc(Cl)c1,inactive,–
Cc1cc(Cl)ccc1OCCCC(=O)O,inactive,–
CC(C)=CC1C(C(=O)OCc2cccc(Oc3ccccc3)c2)C1(C)C (stereo not given),inactive,–
C=CC(Cl)CCl (stereo not given),inactive,–
Oc1c(Cl)cc(Cl)cc1Cl,inactive,–
Oc1cc(Cl)c(Cl)cc1Cl,–,75.1 µM (active)

SMILES,outcome,AC50
O=C(O)COc1cc(Cl)c(Cl)cc1Cl,inactive,–
O=C(CCl)Nc1ccccc1,inactive,–
CCOP(=S)(OCC)O/N=C(\C#N)c1ccccc1,–,50 µM (active)
CC(=Cc1ccccc1)[N+](=O)[O-],inactive,–
CCOc1ccc(N)cc1,inactive,–
O=S1(=O)OC(c2cc(Br)c(O)c(Br)c2)(c2cc(Br)c(O)c(Br)c2)c2ccccc21,inactive,–
CCOCn1c(-c2ccc(Cl)cc2)c(C#N)c(Br)c1C(F)(F)F,–,12.6 µM (active)
O=C(N[C@H]1CN2CCC1CC2)c1ccc2c(c1)OCCO2,inactive,–
O=C(O)COc1ccc(Cl)cc1,inactive,–
N#CCCC(Br)(C#N)CBr (stereo not given),–,11.9 µM (active)
Cc1cc(Cl)ccc1OC(C)C(=O)O (stereo not given),inactive,–
O=C(NC(=O)c1c(F)cccc1F)Nc1cc(Cl)c(OC(F)(F)C(F)C(F)(F)F)cc1Cl (stereo not given),inactive,–
Nc1ccc(N)cc1,–,12.4 µM (active)
CNC(=O)O/N=C/C(C)(C)S(C)(=O)=O,inactive,–
N#Cc1cccnc1,inactive,–
CC(C)(C)c1ccccc1O,inactive,–
COCCl,inactive,–
CN(C)C(=S)S,inactive,–
Nc1ncn[nH]1,inactive,–
CCC[CH2][Sn]([Cl])([Cl])[CH2]CCC,inactive,–
